Screens deposited in PubChem by several laboratories.
Most compounds without a hit are left out; they make up all but 2.2% or so of the library.
NOD2 RIPK2 PPI = blocks binding of human NOD2 to RIPK2; AID 624267; inhibition, % at 4.98 µM; O43353; CHO BLA complementation NOD2-RIPK2, CCF4 ratio; hit rate 0.38% among 360,000; in the data active = inhibition above about 21%;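 also: 0% = vehicle only and 100% = reference blocker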
TLR9-MyD88 block = TLR9-MyD88 interaction inhibition; Q9NR96+Q99836; CHO BLA complementation TLR9-MyD88, CCF4 FRET ratio; inhibition, % at 4.98 µM; hit rate 0.21% among 340,000;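 active = inhibition above the mean over all tested compounds plus 3 SD, cut at about 21% in these data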;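 also: 0% = DMSO only wells and 100% = clavulanate BLA inhibitor control wells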
ANO1 activ = activates or potentiates the mouse TMEM16A chloride channel; B-score at 10 µM; Q8BHY3; HEK293 TMEM16A/YFP-H148Q/I152L, iodide quench fluorescence; active compounds read low; hit rate 0.3% among 340,000;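 active = fluorescence-ratio B-score plate-corrected deviation score at least 3 library SD below zero, with starting fluorescence score within 5 deviations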;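 also: channel opened by trigger with iodide after compound preincubation; score built on the fluorescence ratio of max minus min over baseline; more negative score means more quench and so TMEM16A activation or potentiation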
TLR4-MyD88 BLA = inhibitors of human TLR4-MyD88 binding | inhibition, % at 8.4 µM | HeLa CL3-4 TLR4/MyD88 BLA complementation, FRET ratio | hit rate 0.18% among 200,000 | O00206+Q99836 | AID 861; in the data active = inhibition above about 25%;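 also: 0% = vehicle and 100% = reference inhibitor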
GRK2 inh = inhibitors of human GRK2 displacing RNA aptamer. hit rate 0.59% among 330,000. AID 488847. bead flow cytometry, FAM-aptamer displacement from GRK2. inhibition of aptamer binding, % at 10 µM;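 active = inhibition of aptamer binding above 40%, roughly 3 SD of noise, on plates passing a quality check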;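 also: median bead fluorescence of bound FAM aptamer so fluorescent compounds give negative values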
ANO1 block = blocks the mouse calcium-activated chloride channel TMEM16A; HEK293 TMEM16A/YFP iodide influx fluorescence, ionomycin; normalized B-score (activity score, 25-100; higher = stronger inhibition) at 10 µM; hit rate 1.2% among 310,000;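 active = ratio plate-corrected score three or more library SD toward inhibition, starting fluorescence score within five deviations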;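 also: score derived from kinetic fluorescence span divided by baseline fluorescence per well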
* = called active by the depositor; i = inactive; nt = no result shown; ! = repeats disagree.

SMILES	NOD2 RIPK2 PPI	TLR9-MyD88 block	ANO1 activ	TLR4-MyD88 BLA	GRK2 inh	ANO1 block
O=C(CN1CCN(c2ncc(C(F)(F)F)cc2Cl)CC1)N1CCN(c2ncc(C(F)(F)F)cc2Cl)CC1	3	2	i	4	0	i
COc1ccc(CNC(=O)CN2C(=O)NC(c3ccccc3)(c3ccccc3)C2=O)cc1	-4	0	i	nt	0	nt
O=C(NCc1ccco1)C1(S(=O)(=O)c2ccccc2)CC=CC1	-5	3	i	nt	2	i
CCc1ccc(-c2cc(C)no2)cc1S(=O)(=O)NCCc1ccc(OC)c(OC)c1	0	0	i	nt	11	100*
CC(=O)Oc1c(I)cc(I)cc1C(=O)Nc1ccc(Cl)cc1	-5	-4	i	nt	0	100*
Cc1nn(CCc2nn[nH]n2)c2nc(-c3ccc(C4CCCCC4)cc3)cc(C(F)(F)F)c12	0	-5	i	-8	1	100*
CC1(C)CC(=O)C2=C(C1)OC(N)=C(C#N)C2c1cc2c(cc1[N+](=O)[O-])OCO2 (stereo unspecified)	2	7	-5*	-1	1	i
Cc1cc(C)n(C(=O)/C(C#N)=N/Nc2cc(Cl)cc(Cl)c2)n1	-1	13	i	2	0	100*
N#Cc1ccc(NN=Nc2ccccc2C#N)cc1	2	3	nt	nt	nt	nt
Cc1noc(C)c1COc1cccc(C(=O)OC(C)C#N)c1 (stereo unspecified)	-3	-2	i	3	4	i
Cc1ccc(C(=O)N2CCN(c3ccccn3)CC2)cc1[N+](=O)[O-]	-6	-4	i	-20	1	i
COc1cc(C2C=C(c3cccs3)Nc3ncnn32)cc(OC)c1OC (stereo unspecified)	80*	65*	i	17	nt	nt
Cc1cc(C)c(C(=O)/C=C/c2cccc3ccccc23)c(=O)[nH]1	7	15	i	1	5	i
CC(C)CNC(=O)c1cc(=O)[nH]c2ccc(S(=O)(=O)Nc3ccc(F)cc3)cc12	9	-9	i	nt	2	i
CC(NC(=O)C(C)N1CCN(Cc2ccccc2)CC1)c1ccccc1 (stereo unspecified)	-3	0	i	nt	3	i
CN(Cc1ccco1)C(=O)[C@H](Cc1ccccc1)NC(=O)CC[C@H]1O[C@@H](n2ccc(=O)[nH]c2=O)[C@H](O)[C@@H]1O	4	nt	nt	nt	nt	nt
Cc1cc(Nc2ccccc2)nn1C(=O)c1ccccc1	-4	2	i	3	2	25*
Cn1cc([C@]2(O)C(=O)Nc3ccc(OC(F)(F)F)cc32)c2ccccc21	-3	nt	nt	nt	nt	nt
O=C(CCS(=O)(=O)c1ccc(F)cc1)N1CCOCC1	-5	1	i	nt	0	i
N#C/C(=N\Nc1cccc(C(F)(F)F)c1)C(=O)c1csc(-c2cccnc2)n1	-7	-2	i	nt	2	100*
C#CCOCCOCCOCCNc1nc(N2CCN(C(=O)CCCCCCCCCCNC(=O)Cn3cc(CCCCCN)nn3)CC2)nc(N2CCN(C(=O)CCCCCCCCCCNC(=O)[C@H]([C@@H](C)CC)n3cc(CCCCCN)nn3)CC2)n1	14	5	-13*	nt	0	25*
OC(c1ccc(F)cc1)c1nc(-c2cc3ccccc3o2)cs1 (stereo unspecified)	3	nt	nt	nt	nt	nt
COc1ccc(C)cc1NC(=O)Cc1c(C(=O)O)n(C)c2ccccc12	-17	5	i	nt	0	i
Cc1ccc(NC(=O)CN2C(=O)S/C(=C\c3ccc(-c4cccc(C(=O)O)c4C)o3)C2=O)cc1	nt	nt	nt	3	0	i
Cc1cccc(C)c1NC(=O)C(c1cc2ccccc2o1)N1CCN(C)CC1 (stereo unspecified)	-6	nt	nt	nt	nt	nt
SMILES	NOD2 RIPK2 PPI	TLR9-MyD88 block	ANO1 activ	TLR4-MyD88 BLA	GRK2 inh	ANO1 block
Cc1ccc(C)c(-c2cc(C(=O)NNC(=S)NCC(C)C)c3ccccc3n2)c1	-6	-12	i	11	3	100*
CC(NC(=O)Nc1nnc(C(F)(F)F)s1)(C(F)(F)F)C(F)(F)F	7	-7	i	1	1	100*
Cc1cccc(N2C(=O)c3ccc(C(=O)Nc4ccccn4)cc3C2=O)c1	-5	-16	i	nt	0	i
CN(C)c1ccc(CN(C(=O)COc2ccccc2)C2CCS(=O)(=O)C2)cc1 (stereo unspecified)	-1	-2	i	0	0	i
CCOC(=O)c1c(NC(=O)CN2C(=O)NC3(CCCC3)C2=O)sc(C)c1CC	3	6	i	nt	0	i
COc1ccc(C(=O)C(c2ccccc2)N2CCOCC2)cc1 (stereo unspecified)	6	-12	nt	2	1	i
O=C1CCCN1CCC1CCN(C2CC(=O)N(c3ccc(Cl)cc3)C2=O)CC1 (stereo unspecified)	22*	-3	i	15	5	i
Cc1ccc(N/N=C(\C#N)C(N)=S)cc1C	-1	0	i	2	2	100*
O=C(Nc1cccc(Br)c1)c1ccc(CN2CCc3ccccc3C2)cc1	-4	1	i	nt	1	25*
COc1ccccc1C1CC(c2cccc(NS(C)(=O)=O)c2)=NN1S(=O)(=O)c1ccccc1 (stereo unspecified)	-1	2	-5*	nt	0	i
COc1c(Cl)c(=O)oc2ccc(Cl)cc12	-2	-5	nt	nt	nt	nt
O=C(/C=C/c1ccc(Cl)cc1)Nc1cc(S(=O)(=O)N2CCOCC2)ccc1N1CCOCC1	-2	-4	i	nt	0	nt
COc1ccc2nc(NC(=O)CSc3nnc4n3C(C)(C)Cc3ccccc3-4)sc2c1	2	1	-8*	5	1	i
Cc1ccc(CNC(=S)Nc2ccc(C)c([N+](=O)[O-])c2)cc1	12	-2	i	-6	50*	i
CCc1ccc(Nc2n[n+](-c3ccccc3)c(-c3ccc(OCc4ccccc4)cc3)s2)cc1	0	-8	i	nt	0	100*
COc1ccc(C(=O)Nc2ccccc2)cc1NC(=O)c1ccc([N+](=O)[O-])cc1	5	-5	-7.2*	nt	3	i
Cc1nc(NCCN2CCOCC2)c2oc3ccccc3c2n1	-4	-2	i	7	8	i
Cc1occc1C(=O)N1CCN(c2ncccn2)CC1	-5	-11	-50*	-3	1	i
CCOc1cc(CN2CCc3c([nH]c4ccccc34)C2)ccc1OC	-2	-3	i	nt	3	i
CC(C)=CC1C(C(=O)NCCc2ccccc2)C1(C)C (stereo unspecified)	3	-1	i	nt	0	i
Cc1sc(N(C(=O)CCc2ccccc2)c2ccc(C(=O)O)cc2)nc1-c1ccccc1	-1	9	i	-6	0	25*
O=C(c1ccccc1NS(=O)(=O)c1ccc(F)cc1F)N1CCCCC1	-10	0	i	nt	0	nt
Cc1cc(N2CCOCC2)n2nc(C)c(-c3ccccc3)c2n1	6	8	i	-10	2	i
COCc1cc(C)nc(N/N=C/c2ccc(-c3cc(C(=O)O)ccc3Cl)o2)c1C#N	nt	nt	nt	2	2	i
COc1ccccc1-c1noc2c1C(=O)N(Cc1cn(-c3ccccc3OC)nn1)CC2	-6	nt	nt	nt	nt	nt
O=C(CCCSc1nnc(SCCCC(=O)c2ccc(F)cc2)s1)c1ccc(F)cc1	0	2	i	-9	2	25*
COc1ccc(NC(=O)CN2CCN(c3ccc(F)cc3)CC2)cc1Cl	-11	-12	-11*	2	2	i
O=C(CCCOc1ccccc1)NCCc1ccccc1	-12	nt	i	-5	0	i
